Measurements reported in PubChem BioAssay (NCATS).
Results filed as inconclusive are left out. Active and inactive are the calls of the source. Calls follow the shape of the dose curve; as a rule, active = well fitted cell-killing curve with a large enough effect; inconclusive = small, poorly fitted or top-dose-only effect, or effect the other way; inactive = flat fitted curve, though single readings scatter.

How the values were obtained:
Test in all cases: Primary qHTS to identify gynecologic anti-cancer compounds using libraries of approved drugs and bioactive compounds (AID 1345084); also: nearly all actives have a fitted effect of over 55% in size
Conditions in all cases: Gynecologic cancer cell panel viability, ATPlite luminescence, 48 h; series mostly up to 57.5 µM
PA-1 = test system: PA-1
Method in brief: (§1)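 Cells, 1,000 per well, plated 16 h, then exposed 48 h at 37 C to compounds. Viability by ATPlite luminescence after 15 min at room temperature.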

SKOV3 = test system: SKOV3
Method in brief: as §1

Tov-21-G = test system: Tov-21-G
Method in brief: as §1

Tov112D = test system: Tov112D
Method in brief: as §1

Measured: Potency

CC[C@@H](Nc1c(Nc2cccc(C(=O)N(C)C)c2O)c(=O)c1=O)c1cc(C(C)C)co1
inactive: all assays above

CC1(C)SCCN(S(=O)(=O)c2ccc(Oc3ccncc3)cc2)[C@H]1C(=O)NO
inactive: all assays above

CC[C@H](C)/C=C(C)/C=C/C1=CC2=C(Cl)C(=O)[C@](C)(O)[C@H](OC(C)=O)[C@H]2CO1
inactive: all assays above

C[C@H]1CC[C@@]2(OC1)O[C@H]1CC3C4CC[C@H]5C[C@@H](O)CC[C@]5(C)C4=CC(=O)[C@]3(C)[C@H]1[C@@H]2C (stereo not given in full)
inactive: all assays above

C=C1/C(=C/C=C2\CCC[C@]3(C)[C@@H]([C@H](C)/C=C/[C@H](O)C4CC4)CC[C@@H]23)C[C@@H](O)C[C@@H]1O
inactive: all assays above

CCC/C=C/C=C/C1CC(O)C2(O)C(=O)OCC12 (stereo not given)
inactive: all assays above

C=C[C@]1(C)C[C@H](O)[C@H]2C(=C)C(=O)O[C@@H]2[C@H]1C(=C)CO
inactive: all assays above

COc1c2c(nc3occc13)C(CC=C(C)C)(OC)C(O)CC2 (stereo not given)
inactive: all assays above

C=CCc1ccc(OC(C)Cc2ccc(OC)c(OC)c2)c(OC)c1 (stereo not given)
inactive: all assays above

CC(=O)OCC(=O)[C@@]12O[C@@H]1C[C@H]1[C@@H]3CC=C4C[C@@H](O)CC[C@]4(C)[C@H]3CC[C@@]12C
inactive: all assays above
